Measurements: the supplement of paper PMC8728848
This excerpt belongs to a sample that is enriched for the strongest signals.

Tests used:
Assay in all cases: glycan array binding signal (z-score within array); higher = stronger binding
Settings in all cases: glycan notation: IUPAC condensed, linker removed
[1] = target: Fuc(a1-2)Gal(b1-3)GlcNAc(b1-3)GalNAc
Procedure, shortened: (§1)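 Columns mapping to the same glycan were averaged after glycan names were converted to IUPAC-condensed notation. The data come from 3228 arrays in the Consortium for Functional Glycomics database, limited to those with an available protein sequence. Binding is reported as a within-array Z-score averaged across arrays of one protein sequence and across linkers.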

Fuc(a1-2)Gal(b1-4)Glc = target: Fuc(a1-2)Gal(b1-4)Glc
Procedure, shortened: as §1

[2] = target: Fuc(a1-2)Gal(b1-4)GlcNAc(b1-2)Man(a1-3)[Fuc(a1-2)Gal(b1-4)GlcNAc(b1-2)Man(a1-6)]Man(b1-4)GlcNAc(b1-4)GlcNAc
Procedure, shortened: as §1

[3] = target: Fuc(a1-2)[Gal(a1-3)]Gal(b1-3)GalNAc
Procedure, shortened: as §1

[4] = target: Fuc(a1-2)[Gal(a1-3)]Gal(b1-3)GlcNAc(b1-2)Man(a1-3)[Fuc(a1-2)[Gal(a1-3)]Gal(b1-3)GlcNAc(b1-2)Man(a1-6)]Man(b1-4)GlcNAc(b1-4)GlcNAc
Procedure, shortened: as §1

[5] = target: Fuc(a1-2)[GalNAc(a1-3)]Gal(b1-3)GlcNAc(b1-2)Man(a1-3)[Fuc(a1-2)[GalNAc(a1-3)]Gal(b1-3)GlcNAc(b1-2)Man(a1-6)]Man(b1-4)GlcNAc(b1-4)[Fuc(a1-6)]GlcNAc
Procedure, shortened: as §1

[6] = target: Fuc(a1-2)[GalNAc(a1-3)]Gal(b1-3)GlcNAc(b1-6)GalNAc
Procedure, shortened: as §1

[7] = target: Fuc(a1-2)[GalNAc(a1-3)]Gal(b1-4)GlcNAc(b1-6)GalNAc
Procedure, shortened: as §1

[8] = target: Fuc(a1-2)[GalNAc(a1-3)]Gal(b1-4)[Fuc(a1-3)]GlcNAc
Procedure, shortened: as §1

[9] = target: Fuc(a1-2)[GalNAc(a1-3)]Gal(b1-4)[Fuc(a1-3)]GlcNAc(b1-3)GalNAc
Procedure, shortened: as §1

[10] = target: Fuc(a1-3)[Gal(b1-4)]GlcNAc(b1-3)GalNAc
Procedure, shortened: as §1

[11] = target: Fuc(a1-3)[Gal3S(b1-4)]Glc
Procedure, shortened: as §1

[12] = target: Fuc(a1-3)[Gal3S(b1-4)]GlcNAc6S
Procedure, shortened: as §1

Fuc(a1-4)GlcNAc = target: Fuc(a1-4)GlcNAc
Procedure, shortened: as §1

[13] = target: Gal(a1-3)Gal(b1-3)GlcNAc(b1-6)GalNAc
Procedure, shortened: as §1

[14] = target: Gal(a1-3)[Gal(a1-4)]Gal(b1-4)GlcNAc
Procedure, shortened: as §1

[15] = target: Gal(a1-4)Gal(b1-4)GlcNAc(b1-2)Man(a1-3)[Gal(a1-4)Gal(b1-4)GlcNAc(b1-2)Man(a1-6)]Man(b1-4)GlcNAc(b1-4)GlcNAc
Procedure, shortened: as §1

Gal(b1-2)Gal = target: Gal(b1-2)Gal
Procedure, shortened: as §1

[16] = target: Gal(b1-3)GalNAc(b1-3)Gal(a1-4)Gal(b1-4)Glc
Procedure, shortened: as §1

[17] = target: Gal(b1-3)GlcNAc(b1-2)[Gal(b1-3)GlcNAc(b1-6)]Man(a1-6)[Gal(b1-3)GlcNAc(b1-2)Man(a1-3)]Man(b1-4)GlcNAc(b1-4)GlcNAc
Procedure, shortened: as §1

[18] = target: Gal(b1-3)GlcNAc(b1-3)Gal(b1-4)GlcNAc(b1-3)Gal(b1-4)GlcNAc(b1-2)[Gal(b1-3)GlcNAc(b1-3)Gal(b1-4)GlcNAc(b1-3)Gal(b1-4)GlcNAc(b1-6)]Man(a1-6)[Gal(b1-3)GlcNAc(b1-3)Gal(b1-4)GlcNAc(b1-3)Gal(b1-4)GlcNAc(b1-2)Man(a1-3)]Man(b1-4)GlcNAc(b1-4)[Fuc(a1-6)]GlcNAc
Procedure, shortened: as §1

[19] = target: Gal(b1-3)GlcNAc(b1-6)GalNAc
Procedure, shortened: as §1

[20] = target: Gal(b1-4)GlcNAc(b1-2)Man(a1-3)[Gal(b1-4)GlcNAc(b1-2)Man(a1-6)]Man(b1-4)GlcNAc(b1-4)GlcNAc
Procedure, shortened: as §1

[21] = target: Gal(b1-4)GlcNAc(b1-2)Man(a1-6)[Man(a1-3)]Man(b1-4)GlcNAc(b1-4)GlcNAc
Procedure, shortened: as §1

[22] = target: Gal(b1-4)GlcNAc(b1-2)[Gal(b1-4)GlcNAc(b1-6)]Man(a1-6)[Gal(b1-4)GlcNAc(b1-2)Man(a1-3)]Man(b1-4)GlcNAc(b1-4)[Fuc(a1-6)]GlcNAc
Procedure, shortened: as §1

[23] = target: Gal(b1-4)GlcNAc(b1-3)Gal(b1-4)GlcNAc(b1-2)Man(a1-3)[Gal(b1-4)GlcNAc(b1-3)Gal(b1-4)GlcNAc(b1-2)Man(a1-6)]Man(b1-4)GlcNAc(b1-4)GlcNAc
Procedure, shortened: as §1

[24] = target: Gal(b1-4)GlcNAc(b1-3)Gal(b1-4)GlcNAc(b1-3)Gal(b1-4)GlcNAc(b1-3)Gal(b1-4)GlcNAc(b1-3)Gal(b1-4)GlcNAc(b1-3)Gal(b1-4)GlcNAc(b1-2)Man(a1-3)[Gal(b1-4)GlcNAc(b1-3)Gal(b1-4)GlcNAc(b1-3)Gal(b1-4)GlcNAc(b1-3)Gal(b1-4)GlcNAc(b1-3)Gal(b1-4)GlcNAc(b1-3)Gal(b1-4)GlcNAc(b1-2)Man(a1-6)]Man(b1-4)GlcNAc(b1-4)GlcNAc
Procedure, shortened: as §1

[25] = target: Gal(b1-4)GlcNAc(b1-3)GalNAc
Procedure, shortened: as §1

[26] = target: Gal3S(b1-4)[Fuc(a1-3)]Glc6S
Procedure, shortened: as §1

GalNAc(b1-3)GlcNAc = target: GalNAc(b1-3)GlcNAc
Procedure, shortened: as §1

GalNAc(b1-4)Gal(b1-4)Glc = target: GalNAc(b1-4)Gal(b1-4)Glc
Procedure, shortened: as §1

[27] = target: GlcA3S(b1-3)Gal(b1-4)GlcNAc(b1-3)Gal(b1-4)Glc
Procedure, shortened: as §1

[28] = target: GlcNAc(a1-4)Gal(b1-4)GlcNAc(b1-3)Gal(b1-4)GlcNAc
Procedure, shortened: as §1

[29] = target: GlcNAc(b1-2)Man(a1-3)[GlcNAc(b1-4)][GlcNAc(b1-2)Man(a1-6)]Man(b1-4)GlcNAc(b1-4)GlcNAc
Procedure, shortened: as §1

GlcNAc(b1-3)Fuc = target: GlcNAc(b1-3)Fuc
Procedure, shortened: as §1

[30] = target: GlcNAc(b1-3)Gal(b1-4)GlcNAc(b1-2)Man(a1-3)[GlcNAc(b1-3)Gal(b1-4)GlcNAc(b1-2)Man(a1-6)]Man(b1-4)GlcNAc(b1-4)GlcNAc
Procedure, shortened: as §1

[31] = target: GlcNAc(b1-3)Gal(b1-4)GlcNAc(b1-2)[GlcNAc(b1-3)Gal(b1-4)GlcNAc(b1-6)]Man(a1-6)[GlcNAc(b1-3)Gal(b1-4)GlcNAc(b1-2)Man(a1-3)]Man(b1-4)GlcNAc(b1-4)GlcNAc
Procedure, shortened: as §1

[32] = target: GlcNAc(b1-3)Gal(b1-4)GlcNAc(b1-3)Gal(b1-4)GlcNAc(b1-3)Gal(b1-4)GlcNAc(b1-3)Gal(b1-4)GlcNAc(b1-2)[GlcNAc(b1-3)Gal(b1-4)GlcNAc(b1-3)Gal(b1-4)GlcNAc(b1-3)Gal(b1-4)GlcNAc(b1-3)Gal(b1-4)GlcNAc(b1-6)]Man(a1-6)[GlcNAc(b1-3)Gal(b1-4)GlcNAc(b1-3)Gal(b1-4)GlcNAc(b1-3)Gal(b1-4)GlcNAc(b1-3)Gal(b1-4)GlcNAc(b1-2)Man(a1-3)]Man(b1-4)GlcNAc(b1-4)[Fuc(a1-6)]GlcNAc
Procedure, shortened: as §1

[33] = target: GlcNAc6S(b1-3)Gal(b1-4)GlcNAc
Procedure, shortened: as §1

[34] = target: Man(a1-2)Man(a1-3)[Man(a1-2)Man(a1-6)]Man(a1-6)[Man(a1-2)Man(a1-2)Man(a1-3)]Man
Procedure, shortened: as §1

MurNAc(b1-4)GlcNAc = target: MurNAc(b1-4)GlcNAc
Procedure, shortened: as §1

[35] = target: Neu5Ac(a2-3)Gal(b1-3)GalNAc(b1-4)[Neu5Ac(a2-8)Neu5Ac(a2-3)]Gal(b1-4)Glc
Procedure, shortened: as §1

[36] = target: Neu5Ac(a2-3)Gal(b1-3)GlcNAc
Procedure, shortened: as §1

[37] = target: Neu5Ac(a2-3)Gal(b1-3)[Neu5Ac(a2-6)]GlcNAc(b1-3)[Fuc(a1-3)[Gal(b1-4)]GlcNAc(b1-6)]Gal(b1-4)Glc
Procedure, shortened: as §1

[38] = target: Neu5Ac(a2-3)Gal(b1-4)GlcNAc(b1-2)[Neu5Ac(a2-3)Gal(b1-4)GlcNAc(b1-6)]Man(a1-6)[Neu5Ac(a2-3)Gal(b1-4)GlcNAc(b1-2)Man(a1-3)]Man(b1-4)GlcNAc(b1-4)GlcNAc
Procedure, shortened: as §1

[39] = target: Neu5Ac(a2-3)Gal(b1-4)GlcNAc(b1-6)[Neu5Ac(a2-3)Gal(b1-3)]GalNAc
Procedure, shortened: as §1

[40] = target: Neu5Ac(a2-3)Gal(b1-4)[Fuc(a1-3)]GlcNAc(b1-3)GalNAc
Procedure, shortened: as §1

[41] = target: Neu5Ac(a2-6)Gal(b1-4)GlcNAc(b1-2)Man(a1-6)[Man(a1-3)]Man(b1-4)GlcNAc(b1-4)GlcNAc
Procedure, shortened: as §1

[42] = target: Neu5Ac(a2-8)Neu5Ac(a2-3)[Gal(b1-3)GalNAc(b1-4)]Gal(b1-4)Glc
Procedure, shortened: as §1

B1: RobpsCRA (Robinia pseudoacacia) (protein)
chain: IKGGYWYSGSGLAVSDINPSHFTHLFCAFADLDPNTNKLTISSSNAAAFSTFTQTVRAKNPSVKTLLSIGGGGGRALAAVFANMASQASRRKSFIDSSIQLARRNNFHGLDLDWEYPSSDIDKTNFASLIREWRAAVATESSTSGTPALLLSAAVGGSDQITPLKYYPGEAIANNLDWVNVMTYDLYTSDSYPTLTQPPAPLFYPRGIFSADEGITKWIQSGVPESKLALGLPFYGFKWRLSDPNNHGLFAPATQGLGAVKYKDIVNTGGQVEFDSTYVTNYCFKGTDWYGYDDTQSISAKVAYAKQRGLFGYFAWHIEQDSNWALS
- glycan array binding signal (z-score) [1]: -0.523
- glycan array binding signal (z-score) (Fuc(a1-2)Gal(b1-4)Glc): 0.123
- glycan array binding signal (z-score) [2]: -0.573
- glycan array binding signal (z-score) [3]: -0.447
- glycan array binding signal (z-score) [4]: -0.684
- glycan array binding signal (z-score) [5]: -0.163
- glycan array binding signal (z-score) [6]: -0.584
- glycan array binding signal (z-score) [7]: -0.132
- glycan array binding signal (z-score) [8]: -0.375
- glycan array binding signal (z-score) [9]: 16.3
- glycan array binding signal (z-score) [10]: 0.084
- glycan array binding signal (z-score) [11]: -0.504
- glycan array binding signal (z-score) [12]: 0.763
- glycan array binding signal (z-score) (Fuc(a1-4)GlcNAc): -0.31
- glycan array binding signal (z-score) [13]: -0.356
- glycan array binding signal (z-score) [14]: 1.85
- glycan array binding signal (z-score) [15]: 0.418
- glycan array binding signal (z-score) (Gal(b1-2)Gal): -0.839
- glycan array binding signal (z-score) [16]: 0.121
- glycan array binding signal (z-score) [17]: -0.739
- glycan array binding signal (z-score) [18]: 0.989
- glycan array binding signal (z-score) [19]: -0.441
- glycan array binding signal (z-score) [20]: -0.393
- glycan array binding signal (z-score) [21]: 0.031
- glycan array binding signal (z-score) [22]: 1.6
- glycan array binding signal (z-score) [23]: 1.01
- glycan array binding signal (z-score) [24]: 2.18
- glycan array binding signal (z-score) [25]: 0.32
- glycan array binding signal (z-score) [26]: 1.65
- glycan array binding signal (z-score) (GalNAc(b1-3)GlcNAc): 0.418
- glycan array binding signal (z-score) (GalNAc(b1-4)Gal(b1-4)Glc): 0.371
- glycan array binding signal (z-score) [27]: 2.45
- glycan array binding signal (z-score) [28]: 1.54
- glycan array binding signal (z-score) [29]: -0.359
- glycan array binding signal (z-score) (GlcNAc(b1-3)Fuc): -0.426
- glycan array binding signal (z-score) [30]: -0.142
- glycan array binding signal (z-score) [31]: 1.5
- glycan array binding signal (z-score) [32]: 1.28
- glycan array binding signal (z-score) [33]: -0.663
- glycan array binding signal (z-score) [34]: 0.574
- glycan array binding signal (z-score) (MurNAc(b1-4)GlcNAc): -0.389
- glycan array binding signal (z-score) [35]: -0.829
- glycan array binding signal (z-score) [36]: 0.156
- glycan array binding signal (z-score) [37]: -0.376
- glycan array binding signal (z-score) [38]: -0.526
- glycan array binding signal (z-score) [39]: -0.478
- glycan array binding signal (z-score) [40]: 1.49
- glycan array binding signal (z-score) [41]: 1.67
- glycan array binding signal (z-score) [42]: 0.946
